Peg3 prom inh-1 – reduces Peg3 promoter-driven luciferase expression in HeLa | HeLa PEG-Prom luciferase reporter, luminescence, overnight | 360,000 tested, 1.7% active | inhibition, % at 20 µM;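 active = inhibition of at least 50% at 20 µM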
HIF-2a block – blocks HIF-2a reporter activity. inhibition, % at 18.8 µM. 360,000 tested, 0.72% active. 786-0 RCC cells HIF-2a reporter, luciferase luminescence, overnight;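 active = inhibition of the luminescence signal of 40% or more relative to plate controls, in a single-dose primary screen at 18.75 µM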
KKLEB cytotox – counter-screen for CF NF-kB inhibitors: cytotoxicity; AID 602141; activity change (cytotoxicity), % at 5 µM; 360,000 tested, 0.36% active; KKLEB CF airway cells viability, ATPlite luminescence, overnight; active compounds read low; cells stimulated with P. aeruginosa culture filtrate;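 active = corrected activity change at or below -50% at 5 µM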
TWEAK Fn14 block – inhibitors of TWEAK-Fn14 interaction signaling. inhibition, % at 10 µM. AID 1159606. TWEAK-stimulated Fn14 reporter cells, luciferase luminescence, 8 h. 360,000 tested, 2% active; in the data active = inhibition above about 50%
TROY signal inh – inhibitors of TROY-dependent NF-kB signaling. Q293 LMP1-TROYcd NF-kB luciferase reporter, 4 h. inhibition, % at 10 µM. 360,000 tested, 0.98% active;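 active = compounds whose plate-normalised and pattern-corrected inhibition of the luciferase reporter signal at the single screening dose is 50% or more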
CF NFkB inh – inhibitors of cystic fibrosis induced NF-kB; KKLEB NF-kB-GFP reporter, PAF-induced, GFP fluorescence overnight; 360,000 tested, 0.86% active; inhibition, % at 5 µM;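 active = at least 50% inhibition at 5 µM, scaled per plate between neutral and stimulator controls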;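 note: PAF is a Pseudomonas aeruginosa culture filtrate used as stimulus; plate controls were PAF-stimulated DMSO wells for no effect and unstimulated DMSO wells for full effect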
Peg3 prom inh-2 – Peg3 promoter inhibition confirmation. HeLa PEG-Prom luciferase reporter, luminescence, overnight. shares compounds with Peg3 prom inh-1. inhibition, % at 20 µM. AID 602417. 1,300 tested, 84% active;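 active = at 20 µM dose, 40% or more inhibition averaged across four replicates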
* hit, by the source's call. An excerpt weighted towards active compounds, which were near 4% of everything screened.

How did O=C1OCc2ccc([N+](=O)[O-])cc21 do in these assays?
Peg3 prom inh-1: 8; HIF-2a block: 9; KKLEB cytotox: 28; TWEAK Fn14 block: 1; TROY signal inh: 10; CF NFkB inh: -27

How did CC(OC(=O)/C=C/c1ccc2ccccc2n1)C(=O)N(C)c1ccccc1 (configuration not stated) do in these assays?
Peg3 prom inh-1: -5; HIF-2a block: -67; KKLEB cytotox: -34; TWEAK Fn14 block: 27; TROY signal inh: 13; CF NFkB inh: 22

How did COc1cc(OC)c2c(-c3ccccc3)cc(=O)oc2c1C(CCN1CCOCC1)c1ccc2c(c1)OCO2 (configuration not stated) do in these assays?
Peg3 prom inh-1: -3; HIF-2a block: 2; KKLEB cytotox: -18; TWEAK Fn14 block: -4; TROY signal inh: 7; CF NFkB inh: 22

What do the screens show for `Cc1ccc(S(=O)c2ccc([N+](=O)[O-])c3nonc23)cc1` (configuration not stated)?
Peg3 prom inh-1: 51*; HIF-2a block: 0; KKLEB cytotox: -4; TWEAK Fn14 block: -5; TROY signal inh: -14; CF NFkB inh: -10; Peg3 prom inh-2: 98*

How did COc1cc2nc(SCc3ccc(C(F)(F)F)cc3)n(Cc3cccs3)c(=N)c2cc1OC do in these assays?
Peg3 prom inh-1: 25; HIF-2a block: 12; KKLEB cytotox: 1; TWEAK Fn14 block: 17; TROY signal inh: -1; CF NFkB inh: 0

How did Oc1ccc(C[C@H]2CNCCN2CCc2cc(C(F)(F)F)cc(C(F)(F)F)c2)cc1 do in these assays?
Peg3 prom inh-1: 58*; HIF-2a block: -90; KKLEB cytotox: -8; TWEAK Fn14 block: -6; TROY signal inh: -12; CF NFkB inh: 1; Peg3 prom inh-2: 82*

Results for CCOC(=O)c1ccc(/C=C2\c3ccccc3C(=O)N2c2ccccc2)cc1F ?
Peg3 prom inh-1: -79; HIF-2a block: -60; KKLEB cytotox: 2; TWEAK Fn14 block: -16; TROY signal inh: -19; CF NFkB inh: 20

What do the screens show for `CCCCSc1nc2c(cc1C#N)CCC2`?
Peg3 prom inh-1: -9; HIF-2a block: -24; KKLEB cytotox: -4; TWEAK Fn14 block: -10; TROY signal inh: -43; CF NFkB inh: 2

How did Cc1sc2nc(CSC(C)C(=O)NC3(C#N)CCCCC3)[nH]c(=O)c2c1C (configuration not stated) do in these assays?
Peg3 prom inh-1: 9; HIF-2a block: -4; KKLEB cytotox: -2; TWEAK Fn14 block: 1; TROY signal inh: 13; CF NFkB inh: 1

Results for CCOc1ccccc1C1CC(=O)Nc2cc3c(cc21)OCCO3 (configuration not stated) ?
Peg3 prom inh-1: 4; HIF-2a block: 21; KKLEB cytotox: -34; TWEAK Fn14 block: 17; TROY signal inh: 23; CF NFkB inh: 20

How did Cc1cc(C)c(S(=O)(=O)ON2C(=O)c3ccccc3C2=O)cc1C do in these assays?
Peg3 prom inh-1: 70*; HIF-2a block: 39; KKLEB cytotox: 2; TWEAK Fn14 block: 0; TROY signal inh: 16; CF NFkB inh: -2; Peg3 prom inh-2: 41*

Results for C[C@@]12C(=O)Nc3cc(Cl)ccc3C(=O)N1[C@H]1c3cc(Cl)ccc3OC[C@@H]1[C@@H]2c1ccccc1 ?
Peg3 prom inh-1: 56*; HIF-2a block: -6; KKLEB cytotox: -37; TWEAK Fn14 block: 37; TROY signal inh: 9; CF NFkB inh: 24; Peg3 prom inh-2: 57*

How did CN(C(=O)COC(=O)/C=C/c1cccc([N+](=O)[O-])c1)C1CCS(=O)(=O)C1 (configuration not stated) do in these assays?
Peg3 prom inh-1: 51*; HIF-2a block: 40; KKLEB cytotox: -4; TWEAK Fn14 block: -27; TROY signal inh: 5; CF NFkB inh: 9; Peg3 prom inh-2: 62*

Results for CC1=CC(C)C(=O)N(CCN2CCOCC2)C(C)=C1 (configuration not stated) ?
Peg3 prom inh-1: 0; HIF-2a block: 11; KKLEB cytotox: 8; TWEAK Fn14 block: -3; TROY signal inh: -6; CF NFkB inh: 24

Results for COc1ccc(Nc2nc(N/N=C/c3ccc(N(C)C)cc3)nc(C)c2[N+](=O)[O-])cc1 ?
Peg3 prom inh-1: 10; HIF-2a block: 7; KKLEB cytotox: 0; TWEAK Fn14 block: -6; TROY signal inh: -2; CF NFkB inh: 4

How did Nc1cccc2nc3ccccc3cc12 do in these assays?
Peg3 prom inh-1: 95*; HIF-2a block: 5; KKLEB cytotox: -8; TWEAK Fn14 block: -32; TROY signal inh: -62; CF NFkB inh: -89; Peg3 prom inh-2: 99*
